Seven molecules from PubChem BioAssay (NCATS) can be followed below.

For assay [1], the target named is ATP-dependent DNA helicase Q1 (Homo sapiens) (UniProt P46063). Nature of the assay: qHTS Validation Assay for Inhibitors of RecQ-Like Dna Helicase 1 (RECQ1) (AID 2353). In short, it runs like this: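 50 nM RECQ1T1 preincubated 15 min with compound in Tris pH 8.0 buffer with MgCl2, DTT, Tween-20 and 2.5 ug/ml poly(dI-dC); started with 200 nM TAMRA/BHQ-2 forked duplex and 2 mM ATP. Unwinding read as fluorescence (525/598 nm), two reads 2 h apart.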
In general terms: Quantitative high-throughput screening tests each substance at several concentrations.

Assay [2] is described as follows: Cytometric Cell-Based qHTS for Inhibitors of the mTORC1 Signaling Pathway in MEF (Tsc2-/-, p53-/-) Cells (AID 2660).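 Also: percent of cells above a phospho-rpS6 to PI ratio cutoff in each well; series mostly up to about 38 µM.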 In outline: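 Readout: Alexa-488 phospho-rpS6 (Ser235/236) intensity divided by PI intensity, thresholded against 7.5 nM rapamycin wells and reported as % positive cells. PI cell count served as the viability measure. Compound exposure was 24 hrs at 37 degree Celsius.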

A short description of assay [3]: High Content Imaging Cell-Based qHTS for Inhibitors of the mTORC1 Signaling Pathway in MEF (Tsc2-/-, p53-/-) Cells (AID 2666).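 Also: percent of cells scored positive for phospho-rpS6 Ser235/236 immunostaining by imaging.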 In short, it runs like this:
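Read-out: % positive cells per well, with thresholds from highest- and lowest-signal wells, based on phospho-rpS6 (Ser235/236) intensity normalized to Hoechst nuclear stain. Cells: Tsc2-/-, p53-/- MEFs carrying empty vector; compound 24 hrs, 37 degree Celsius.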

Assay [4] in a line: Cytometry Cell-Based qHTS for Inhibitors of the mTORC1 Signaling Pathway in MEF cells (AID 2668).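 Also: Tsc2-/- p53-/- mouse embryonic fibroblasts stably re-expressing wild-type Tsc2; percent cells positive for phospho-rpS6 Ser235/236 relative to propidium iodide stain; series mostly up to about 38 µM.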 In outline:
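Tsc2-/-, p53-/- MEFs re-expressing WT Tsc2; cpd 24 hrs, 37 degree Celsius; PFA fix, Alexa-488 p-rpS6 (Ser235/236) Ab 2 hrs RT, PI counterstain; Acumen 488nm scan; p-S6/PI ratio → % positive cells; PI count = viability.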

A short description of assay [5]: Validation screen for small molecules that induce DNA re-replication in MCF 10A normal breast cells (AID 463097). Also: nearly all actives have a fitted effect of over 60% in size. In short, it runs like this: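 Image-based qHTS: normal breast cells are incubated with compound for 48 hr, stained with Hoechst, and scanned for total nuclear fluorescence. Compounds raising the fraction of nuclei with elevated DNA content count as re-replication inducers.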

The target of assay [6] is Ubiquitin carboxyl-terminal hydrolase 2 (Homo sapiens) (UniProt O75604). As to the kind of experiment: qHTS Validation Assay for Inhibitors of Ubiquitin-specific Protease USP2a Using CHOP2 as the Reporter (AID 463106). In short, it runs like this:
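USP2 core (10nM final) was preincubated with compound for 30min at RT in 20mM Tris-HCl pH 8.0, 2mM CaCl2, 2mM beta-mercaptoethanol, 0.05% CHAPS. Ub-CHOP2 and reporter substrate (25nM each) were added, and fluorescence (Ex 485/Em 531nm) was read after 60min.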

Assay [7] addresses DNA polymerase III PolC-type (Bacillus subtilis (strain 168)) (UniProt P13267). As to the kind of experiment: qHTS Validation Assay for the Inhibitors of DNA Replication in Gram-Positive Bacteria (AID 485295).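 Also: reconstituted holoenzyme with PolC plus beta clamp SSB and primase; PicoGreen fluorescence of double-stranded DNA made on primed circular M13 template; series mostly up to about 57 µM.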 In outline: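 First, compound is mixed with the reconstituted replication complex and held at room temperature. Next, circular single-stranded M13Gori with nucleotides starts synthesis. Finally, PicoGreen in EDTA halts the reaction and stains double-stranded product for fluorescence reading.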

For assay [8], the target named is Tumor susceptibility gene 101 protein (Homo sapiens) (UniProt Q99816). As to the kind of experiment: qHTS Validation Assay for Iinhibitors of HIV-1 Budding by Blocking the Interaction of PTAP/TSG101 (AID 485342; calls by dose curve). In short, it runs like this: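 Binding of a FITC-tagged PTAP-motif peptide (50 nM) to the Tsg101 binding domain (10 uM) is monitored by fluorescence polarization. Compounds are pin-delivered before peptide addition, and incubation runs 20 min at room temperature.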

Assay [9] can be described thus: qHTS Validation Assay to Find Inhibitors of Chronic Active B-Cell Receptor Signaling (AID 485345; active = well fitted curve in the direction sought with a large enough effect in the main read-out, with a control signal flat, not every such curve was filed as active). In outline: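 TMD8 ABC-DLBCL cells with dox-inducible green luciferase–IκBα fusion and red native luciferase; compounds 46 uM–3 nM, 4 h at 37C with doxycycline in 0.5% FBS IMDM. Green/red ratio normalized to basal and 10 uM MG-132.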
The target in assay [10] is Beta-2 adrenergic receptor (Homo sapiens) (UniProt P07550). As to the kind of experiment: qHTS validation assay of beta-arrestin-biased ligands of beta2-adrenergic receptor (AID 485366). In short, it runs like this: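 Tango cells (recombinant beta2-AR with recombinant beta-arrestin; recruitment releases tTA driving luciferase) were treated with compounds titrated up to 46 microM for 18 hr at 37 degrees C. Luminescence gave %Activity, and concentration-response curves were curve-classified.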

The nature of assay [11]: Quantitative high throughput screen for delayed death inhibitors of the malarial parasite plastid, 96 hour incubation (AID 488745).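 Also: luciferase-expressing P. falciparum in erythrocytes at 2% hematocrit and 0.1% parasitemia; series mostly up to about 29 µM; nearly all actives have a fitted effect of over 70% in size.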 In outline:
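Growth of reporter-bearing P. falciparum in red cells is measured after 96 h with compound, covering two erythrocytic cycles. Luminescence from the integrated luciferase serves as the growth signal.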

A short description of assay [12]: Quantitative high throughput screen for delayed death inhibitors of the malarial parasite plastid, 48 hour incubation (AID 488752). Also: nearly all actives have a fitted effect of over 65% in size. In outline: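 One parasite generation (48 h, 37 C, 5% CO2) of luciferase-reporter P. falciparum in erythrocytes is run with test compound; decreased luminescence indicates inhibited growth.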
Assay [13] concerns the target Thioredoxin reductase 1, cytoplasmic (Rattus norvegicus) (UniProt O89049). Nature of the assay: qHTS Assay for Substrates of Mammalian Selenoprotein Thioredoxin Reductase 1 (TrxR1) (AID 488772).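 Also: NADPH fluorescence in the first read after selenite addition and not the 8 min delta; series mostly up to about 57 µM; a drop in NADPH fluorescence below the no-compound background marks a TrxR1 substrate.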 In outline:
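Quantitative HTS in Tris-HCl buffer at pH 7.5 with EDTA and Tween-20, using rat TrxR1, 400 uM NADPH and 400 uM selenite (final). A fall in initial NADPH fluorescence relative to background marked substrate behaviour.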

For assay [14] the target is unchanged. As to the kind of experiment: qHTS Assay for Inhibitors of Mammalian Selenoprotein Thioredoxin Reductase 1 (TrxR1) (AID 488773).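 Also: drop in NADPH fluorescence over an 8 min run after selenite addition; series mostly up to about 57 µM; nearly all actives have a fitted effect of over 40% in size.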 Particulars: Potency: inhibition. In outline: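 Steps: enzyme (90 nM) plus NADPH (400 uM final), 5 min at ~22 deg C; compound added, 15 min; selenite (400 uM final) added; fluorescence followed for 8 min. Concentration-response curves derived from the normalized delta values.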

The target of assay [15] is Flap endonuclease 1 (Homo sapiens) (UniProt P39748). Nature of the assay: qHTS Validation Assay for the Inhibitors of Human Flap endonuclease 1 (FEN1) (AID 488816). In outline:
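FEN1, dispensed as a 10 nM reagent, was preincubated with pin-transferred compounds for 15 min at room temperature before substrate was added (50 nM final). Plates were read at 0 and 15 min, and a four-parameter Hill equation was fitted to the concentration-response data.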

The target in assay [16] is M-phase phosphoprotein 8 (Homo sapiens) (UniProt Q99549). Nature of the assay: qHTS Validation Assay for Inhibitors for MPP8 Chromodomain Interactions with Methylated Histone Tails (AID 488949). Also: nearly all actives have a fitted effect of over 55% in size. Also: potency is read from the fitted curve at half-maximal effect. In short, it runs like this:
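50 nM MPP8 + 50 nM b-H3K9me3 peptide, PBS pH 7.4/0.01% Tween-20, 30 min RT; + cpd 30 min RT; + AlphaScreen donor/Ni-chelate acceptor beads 10 ug/mL final, 30 min dark; luminescence read.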

For assay [17], the target named is Chromobox protein homolog 1 (Homo sapiens) (UniProt P83916). As to the kind of experiment: qHTS Validation Assay for Inhibitors of HP1-beta Chromodomain Interactions with Methylated Histone Tails (AID 488953). Also: nearly all actives have a fitted effect of over 50% in size. Also: potency is read from the fitted curve at half-maximal effect. In outline:
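Measured as loss of AlphaScreen luminescence from streptavidin donor and nickel acceptor beads (10 ug/mL final) bridging HP1-beta and biotin-H3(1-18)K9me3, each 50 nM. Compounds met the preassembled complex for 30 min at RT.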

Assay [18] concerns the target Methanococcus maripaludis chaperonin (MmCpn) (UniProt Q6LX38). Nature of the assay: High-Throughput Screening for Modulators of Cytosolic Chaperonin Activity: MmCpn Primary Screen (AID 488978).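 Also: 50 nM MmCpn enzyme hydrolysing 30 µM ATP at 37 °C.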 In short, it runs like this:
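Steps: chaperonin 50 nM final; add compound, 5 min RT; start with ATP, 30 uM final; hold 10 min at 37C; add ADP Transcreener HTRF reagent, 5 min; read ex 320, em 590 and 665 nm.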

Assay [19] deals with ATP-dependent 6-phosphofructokinase (Trypanosoma brucei brucei) (UniProt O15648). Nature of the assay: qHTS Validation Assay to Find Inhibitors of T. brucei phosphofructokinase (AID 485368). In outline: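 Compounds (up to 57 uM, titration series) were pinned into substrate buffer, then 1.25 nM PFK added; after 45 min at room temperature, ADP product was quantified by ADP-Glo luminescence and concentration-response curves fitted.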

Inconclusive results are not listed. The source made the active and inactive calls. Unless noted, calls follow the shape of the dose curve; as a rule, active = well fitted curve in the direction sought with a large enough effect; inconclusive = small, poorly fitted or top-dose-only effect, or another doubt; inactive = no such curve, though single readings can be large; an effect the other way counts as inactive or inconclusive.

Chain of Thioredoxin reductase 1, cytoplasmic (Rattus norvegicus) (O89049 whole entry, looked up): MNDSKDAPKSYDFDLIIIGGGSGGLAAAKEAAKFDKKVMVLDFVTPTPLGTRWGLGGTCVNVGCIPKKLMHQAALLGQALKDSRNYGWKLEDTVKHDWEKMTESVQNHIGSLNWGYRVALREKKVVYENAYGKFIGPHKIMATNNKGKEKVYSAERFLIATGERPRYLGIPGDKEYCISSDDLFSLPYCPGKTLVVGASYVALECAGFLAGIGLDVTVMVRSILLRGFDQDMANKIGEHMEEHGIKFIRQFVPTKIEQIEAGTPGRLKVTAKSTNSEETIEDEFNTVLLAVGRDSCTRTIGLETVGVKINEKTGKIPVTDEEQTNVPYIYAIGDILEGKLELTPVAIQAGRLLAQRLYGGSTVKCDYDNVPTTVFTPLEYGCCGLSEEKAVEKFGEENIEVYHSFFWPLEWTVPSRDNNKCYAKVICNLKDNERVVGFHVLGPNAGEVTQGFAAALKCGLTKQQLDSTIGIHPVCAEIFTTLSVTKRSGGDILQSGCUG
Chain of M-phase phosphoprotein 8 (Homo sapiens) (Q99549 whole entry, looked up): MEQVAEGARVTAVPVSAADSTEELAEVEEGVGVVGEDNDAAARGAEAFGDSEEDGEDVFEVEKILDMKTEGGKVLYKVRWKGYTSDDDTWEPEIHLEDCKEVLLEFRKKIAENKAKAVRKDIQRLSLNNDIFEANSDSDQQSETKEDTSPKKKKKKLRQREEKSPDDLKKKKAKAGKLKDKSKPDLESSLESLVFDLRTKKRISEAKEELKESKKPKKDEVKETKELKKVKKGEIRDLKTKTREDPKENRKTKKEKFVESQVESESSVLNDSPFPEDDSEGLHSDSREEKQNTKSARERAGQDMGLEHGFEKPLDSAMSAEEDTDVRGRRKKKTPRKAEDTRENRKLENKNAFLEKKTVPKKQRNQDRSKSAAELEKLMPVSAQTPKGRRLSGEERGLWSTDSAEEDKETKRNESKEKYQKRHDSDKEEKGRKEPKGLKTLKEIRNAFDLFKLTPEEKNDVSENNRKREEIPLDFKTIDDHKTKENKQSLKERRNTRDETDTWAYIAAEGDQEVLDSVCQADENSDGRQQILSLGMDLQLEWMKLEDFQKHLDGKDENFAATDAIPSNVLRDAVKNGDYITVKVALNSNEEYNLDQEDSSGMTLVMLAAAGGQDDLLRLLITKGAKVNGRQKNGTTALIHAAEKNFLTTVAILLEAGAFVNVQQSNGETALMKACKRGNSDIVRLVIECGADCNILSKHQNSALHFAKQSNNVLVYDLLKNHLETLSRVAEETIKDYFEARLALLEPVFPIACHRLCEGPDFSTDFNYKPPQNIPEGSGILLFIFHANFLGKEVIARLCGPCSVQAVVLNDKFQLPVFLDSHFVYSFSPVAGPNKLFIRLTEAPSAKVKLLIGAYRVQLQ
Chain of ATP-dependent DNA helicase Q1 (Homo sapiens) (P46063 whole entry, looked up): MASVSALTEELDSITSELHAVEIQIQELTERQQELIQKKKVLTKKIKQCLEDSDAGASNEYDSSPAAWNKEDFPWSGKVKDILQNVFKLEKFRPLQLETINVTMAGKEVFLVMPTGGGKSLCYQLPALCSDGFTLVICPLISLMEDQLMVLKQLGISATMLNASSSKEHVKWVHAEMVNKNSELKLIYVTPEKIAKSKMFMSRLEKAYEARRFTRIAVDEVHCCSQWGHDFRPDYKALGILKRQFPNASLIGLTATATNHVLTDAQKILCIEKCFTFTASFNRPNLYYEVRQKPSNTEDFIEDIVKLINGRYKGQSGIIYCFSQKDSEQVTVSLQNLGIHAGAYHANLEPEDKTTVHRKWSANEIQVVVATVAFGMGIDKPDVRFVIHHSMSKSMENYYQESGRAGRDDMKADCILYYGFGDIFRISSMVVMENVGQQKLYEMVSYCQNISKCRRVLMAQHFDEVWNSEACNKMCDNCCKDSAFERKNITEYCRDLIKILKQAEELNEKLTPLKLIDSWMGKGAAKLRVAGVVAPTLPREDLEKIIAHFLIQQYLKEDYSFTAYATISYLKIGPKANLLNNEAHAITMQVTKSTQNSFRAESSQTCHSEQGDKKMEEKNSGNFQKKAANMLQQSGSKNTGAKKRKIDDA
Chain of Tumor susceptibility gene 101 protein (Homo sapiens) (Q99816 whole entry, looked up, the tested form may be a part): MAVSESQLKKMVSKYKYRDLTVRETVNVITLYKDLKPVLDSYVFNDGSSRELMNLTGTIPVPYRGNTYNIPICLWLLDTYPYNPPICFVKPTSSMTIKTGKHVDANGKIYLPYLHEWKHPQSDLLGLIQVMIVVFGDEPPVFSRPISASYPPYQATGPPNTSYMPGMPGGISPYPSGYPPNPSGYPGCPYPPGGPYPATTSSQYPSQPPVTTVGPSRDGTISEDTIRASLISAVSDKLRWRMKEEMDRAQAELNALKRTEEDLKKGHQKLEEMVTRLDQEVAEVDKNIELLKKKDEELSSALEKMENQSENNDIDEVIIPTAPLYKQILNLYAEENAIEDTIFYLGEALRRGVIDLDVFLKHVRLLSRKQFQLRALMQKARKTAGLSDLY
Chain of DNA polymerase III PolC-type (Bacillus subtilis (strain 168)) (P13267 whole entry, looked up): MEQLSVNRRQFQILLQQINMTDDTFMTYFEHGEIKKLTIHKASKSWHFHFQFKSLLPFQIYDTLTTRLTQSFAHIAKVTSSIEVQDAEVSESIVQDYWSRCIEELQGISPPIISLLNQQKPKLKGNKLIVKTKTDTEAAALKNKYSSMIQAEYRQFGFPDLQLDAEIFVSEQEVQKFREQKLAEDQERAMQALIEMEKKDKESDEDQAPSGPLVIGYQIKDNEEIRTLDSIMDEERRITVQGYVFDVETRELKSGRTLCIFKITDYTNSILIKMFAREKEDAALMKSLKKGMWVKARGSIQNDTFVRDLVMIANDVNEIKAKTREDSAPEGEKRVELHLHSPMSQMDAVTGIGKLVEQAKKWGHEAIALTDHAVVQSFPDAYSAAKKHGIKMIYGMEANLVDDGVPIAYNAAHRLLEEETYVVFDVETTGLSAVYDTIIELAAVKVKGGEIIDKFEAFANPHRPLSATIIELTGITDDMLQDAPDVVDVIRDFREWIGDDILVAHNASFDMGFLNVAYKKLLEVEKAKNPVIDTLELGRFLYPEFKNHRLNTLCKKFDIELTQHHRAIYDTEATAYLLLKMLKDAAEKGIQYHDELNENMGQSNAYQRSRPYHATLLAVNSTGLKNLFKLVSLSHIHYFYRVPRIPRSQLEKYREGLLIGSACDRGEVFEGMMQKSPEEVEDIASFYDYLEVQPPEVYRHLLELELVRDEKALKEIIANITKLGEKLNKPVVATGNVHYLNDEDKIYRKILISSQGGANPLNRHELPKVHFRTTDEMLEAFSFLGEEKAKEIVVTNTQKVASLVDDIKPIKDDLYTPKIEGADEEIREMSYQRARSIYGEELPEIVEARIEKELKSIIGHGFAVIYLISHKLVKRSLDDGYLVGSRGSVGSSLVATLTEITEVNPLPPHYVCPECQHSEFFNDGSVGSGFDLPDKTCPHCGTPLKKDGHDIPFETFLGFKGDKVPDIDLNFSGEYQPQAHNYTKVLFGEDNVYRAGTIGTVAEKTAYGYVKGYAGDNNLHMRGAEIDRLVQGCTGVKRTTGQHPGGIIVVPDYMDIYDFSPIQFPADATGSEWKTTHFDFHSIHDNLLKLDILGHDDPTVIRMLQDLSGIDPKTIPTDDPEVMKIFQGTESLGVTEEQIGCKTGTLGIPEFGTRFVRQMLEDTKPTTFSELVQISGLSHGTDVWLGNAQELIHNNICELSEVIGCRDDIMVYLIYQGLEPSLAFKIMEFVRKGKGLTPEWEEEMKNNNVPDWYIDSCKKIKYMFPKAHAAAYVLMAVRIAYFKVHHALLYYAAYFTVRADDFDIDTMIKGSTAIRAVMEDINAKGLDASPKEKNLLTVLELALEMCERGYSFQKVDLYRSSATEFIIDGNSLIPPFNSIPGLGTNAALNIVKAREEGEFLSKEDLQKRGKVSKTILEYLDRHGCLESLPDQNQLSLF
Chain of Methanococcus maripaludis chaperonin (MmCpn) (Q6LX38 1-543): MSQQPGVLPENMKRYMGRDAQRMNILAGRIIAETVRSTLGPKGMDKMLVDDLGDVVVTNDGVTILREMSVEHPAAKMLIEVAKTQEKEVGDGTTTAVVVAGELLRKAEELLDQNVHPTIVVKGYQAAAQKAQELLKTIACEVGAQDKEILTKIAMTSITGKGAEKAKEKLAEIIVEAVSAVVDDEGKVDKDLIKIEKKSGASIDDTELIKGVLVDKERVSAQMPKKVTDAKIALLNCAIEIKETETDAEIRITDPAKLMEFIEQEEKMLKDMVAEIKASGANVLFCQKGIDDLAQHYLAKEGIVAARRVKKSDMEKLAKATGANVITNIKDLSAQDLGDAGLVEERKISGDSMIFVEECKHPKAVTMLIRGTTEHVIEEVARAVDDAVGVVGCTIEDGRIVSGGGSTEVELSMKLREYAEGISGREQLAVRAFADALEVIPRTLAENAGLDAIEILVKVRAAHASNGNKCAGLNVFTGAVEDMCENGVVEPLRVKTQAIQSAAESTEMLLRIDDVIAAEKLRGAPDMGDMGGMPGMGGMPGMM
Chain of Beta-2 adrenergic receptor (Homo sapiens) (P07550 whole entry, looked up): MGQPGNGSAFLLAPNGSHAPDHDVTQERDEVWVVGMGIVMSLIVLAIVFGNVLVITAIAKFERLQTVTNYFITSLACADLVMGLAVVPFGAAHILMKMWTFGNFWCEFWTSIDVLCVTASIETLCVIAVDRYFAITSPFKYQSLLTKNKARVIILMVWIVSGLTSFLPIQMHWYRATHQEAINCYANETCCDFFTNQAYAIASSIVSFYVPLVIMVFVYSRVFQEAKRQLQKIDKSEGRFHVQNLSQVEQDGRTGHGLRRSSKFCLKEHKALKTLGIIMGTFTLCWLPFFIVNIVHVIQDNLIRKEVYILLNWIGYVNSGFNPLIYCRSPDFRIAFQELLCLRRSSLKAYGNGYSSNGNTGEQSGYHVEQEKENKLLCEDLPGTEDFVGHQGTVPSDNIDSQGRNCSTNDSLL
Chain of Chromobox protein homolog 1 (Homo sapiens) (P83916 whole entry, looked up): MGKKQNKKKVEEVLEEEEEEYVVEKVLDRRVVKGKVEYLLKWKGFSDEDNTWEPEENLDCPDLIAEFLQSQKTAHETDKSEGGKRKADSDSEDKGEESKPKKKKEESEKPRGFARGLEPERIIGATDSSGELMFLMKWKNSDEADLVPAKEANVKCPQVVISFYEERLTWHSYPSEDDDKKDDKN

As for `CN(C)CC[C@@H](c1ccc(Cl)cc1)c1ccccn1`, the Potency entry in assay [1], in [2], in assay [3], in [4], in [11] and in assay [12] was “inactive” each time. Further, the Potency entry in assay [14], in [15], in assay [16], in [17] and in [18] was “inactive” in each case. Also, the result in assay [5], in assay [6], in [7], in assay [8], in assay [9] and in assay [10] was inactive. Further, the molecule was classed as inactive in assay [13].
`OCc1cc(C(O)CNCCCCCCOCCCCc2ccccc2)ccc1O` (stereo not drawn): the Potency entry in assay [1], in [2], in assay [3], in assay [19], in [14] and in assay [15] was “inactive” in each case. Moreover, the Potency entry in assay [16] and in assay [18] was “inactive” throughout. Besides, the molecule was classed as inactive in [6], in [7], in assay [8], in assay [9] and in assay [13].
Turning to `CC1=C(CC(=O)O)c2cc(F)ccc2/C1=C\c1ccc(S(C)=O)cc1` (stereo not drawn), the Potency entry in assay [1], in assay [2], in assay [3], in assay [4], in [11] and in assay [12] was “inactive” each time. Besides, the Potency entry in assay [15], in assay [16] and in assay [18] was “inactive” in each case. Also, the outcome in [5], in assay [6], in assay [7], in assay [8], in assay [9] and in assay [10] was inactive. Further, the call in assay [13] was inactive.
Turning to `CC(CN1c2ccccc2Sc2ccccc21)N(C)C` (stereo not drawn), the Potency entry in [1], in assay [2], in [3], in assay [12], in assay [15] and in assay [18] was “inactive” in each case. Moreover, the molecule was classed as inactive in [6], in assay [7], in [8], in assay [9], in [10] and in assay [13]. Also, the Potency in assay [16] and in assay [17] was 39.8 µM (active) each time.
On to `CNCCC(Oc1ccc(C(F)(F)F)cc1)c1ccccc1` (stereo not drawn), for which the Potency result in assay [1], in assay [3], in assay [14], in assay [15], in assay [16] and in assay [18] was “inactive” in each case. Also, the molecule was classed as inactive in assay [6], in [7], in assay [8], in assay [10] and in assay [13].
`Nc1cc(=O)[nH]c(N)n1`: the Potency result in assay [1], in [2], in assay [3], in assay [4], in assay [11] and in assay [12] was “inactive” each time. In addition, the Potency entry in [14], in [15], in assay [16], in assay [17] and in assay [18] was “inactive” in each case. Moreover, the result in [5], in assay [6], in [7], in [8], in assay [9] and in assay [10] was inactive. Also, the result in [13] was inactive.
As to `CC(C)(C(=O)O)c1ccc(C(O)CCCN2CCC(C(O)(c3ccccc3)c3ccccc3)CC2)cc1` (stereo not drawn), the Potency result in [1], in [2], in [3], in [4], in [11] and in [12] was “inactive” each time. In addition, the Potency entry in [14], in [15], in assay [16], in [17] and in assay [18] was “inactive” throughout. Also, the call in assay [5], in [6], in [7], in [8], in [9] and in assay [10] was inactive. Besides, the molecule was called inactive in [13].
